Our source for the AC50 and outcome values is PubChem BioAssay (EPA / NIEHS).

Each structure is given as a SMILES string. Calls of active or inactive are those of the source. Rule for the calls: active = hit-call score of the fitted dose curve at least 0.9, where 1 is the maximum; inactive = score below 0.9.

What all share (settings): mRNA level, 48 h; actives raise or lower the signal
Read-out in experiment [1]: Cyclin Dependent Kinase Inhibitor 1A (CDKN1A), CDKN1A (gene 1026)
In words: LTEA_HepaRG_CDKN1A: Life Technologies and Expression Analysis (LTEA) Assay for Cyclin Dependent Kinase Inhibitor 1A (CDKN1A) using HepaRG (AID 2283450). The method, boiled down: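 Gain or loss of CDKN1A transcript is scored by bidirectional fitting against 0.5% DMSO vehicle. Human HepaRG cultures receive chemicals for 48 h across an 8-point series peaking at 100 uM; expression comes from qRT-PCR.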

Read-out in experiment [2]: Cyclin D1 (CCND1), CCND1 (gene 595)
Kind of experiment: LTEA_HepaRG_CCND1: Life Technologies and Expression Analysis (LTEA) Assay for Cyclin D1 (CCND1) using HepaRG (AID 2283451). Put shortly:
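Expression change is measured by qRT-PCR in HepaRG cells after 48 h treatment across eight concentrations topping at 100 uM, with duplicate wells and DMSO (0.5%) serving as baseline for bidirectional fitting.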

Read-out in experiment [3]: catalase (CAT), CAT (gene 847)
In words: LTEA_HepaRG_CAT: Life Technologies and Expression Analysis (LTEA) Assay for catalase (CAT) using HepaRG (AID 2283452).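 For AC50: TaqMan qRT-PCR signal normalized to ACTB GAPDH and POLR2A housekeeping genes.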 The method, boiled down:
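HepaRG cells in serum-free induction medium, 0.5% DMSO vehicle, exposed 48 h in duplicate over 8 half-log concentrations from 100 uM. CAT mRNA measured by qRT-PCR, normalized to ACTB, GAPDH, POLR2A; bidirectional fit versus DMSO.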

Read-out in experiment [4]: flavin-containing dimethylaniline monooxygenases 3 (FMO3), FMO3 (gene 2328)
In words: LTEA_HepaRG_FMO3: Life Technologies and Expression Analysis (LTEA) Assay for flavin-containing dimethylaniline monooxygenases 3 (FMO3) using HepaRG (AID 2283453). Put shortly:
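Differentiated HepaRG cells in serum-free induction medium, exposed 48 h in duplicate to 8 half-log concentrations up to 100 uM in 0.5% DMSO. FMO3 mRNA by qRT-PCR, normalized to ACTB, GAPDH, POLR2A; bidirectional fit vs DMSO.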

Read-out in experiment [5]: Cytochrome P450 (CYP1A1), CYP1A1 (gene 1543)
Kind of experiment: LTEA_HepaRG_CYP1A1: Life Technologies and Expression Analysis (LTEA) Assay for Cytochrome P450 (CYP1A1) using HepaRG (AID 2283454). Put shortly: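 Using HepaRG cultures with 0.5% DMSO as vehicle, eight-concentration exposures (max 100 uM) lasted 48 h. Transcript levels were measured by TaqMan qRT-PCR and normalized to ACTB, GAPDH and POLR2A.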

Read-out in experiment [6]: CFLAR gene, CFLAR (gene 8837)
Kind of experiment: LTEA_HepaRG_CFLAR: Life Technologies and Expression Analysis (LTEA) Assay for CFLAR gene using HepaRG (AID 2283455). Put shortly:
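Differentiated HepaRG cells in serum-free induction medium were exposed 48 h in duplicate to eight half-log concentrations up to 100 uM in 0.5% DMSO; mRNA measured by TaqMan qRT-PCR, normalized to ACTB, GAPDH, POLR2A; bidirectional fitting versus DMSO.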

Read-out in experiment [7]: Forkhead box O1 (FOXO1), FOXO1 (gene 2308)
In words: LTEA_HepaRG_FOXO1: Life Technologies and Expression Analysis (LTEA) Assay for Forkhead box O1 (FOXO1) using HepaRG (AID 2283456). Put shortly:
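Differentiated HepaRG cells, in serum-free induction medium with 0.5% DMSO, exposed 48 h in duplicate to 8-point half-log series from 100 uM. FOXO1 mRNA measured by TaqMan qRT-PCR, normalized to ACTB, GAPDH, POLR2A; bidirectional fit versus DMSO.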

Read-out in experiment [8]: growth arrest and DNA damage 45 (GADD45A), GADD45A (gene 1647)
Kind of experiment: LTEA_HepaRG_GADD45A: Life Technologies and Expression Analysis (LTEA) Assay for growth arrest and DNA damage 45 (GADD45A) using HepaRG (AID 2283458). Put shortly: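 Cells plated and cultured 48 h, switched to serum-free induction medium, then dosed for 48 h (100 uM top, half-log dilutions, 0.5% DMSO). RNA was isolated and transcript measured by Fluidigm qRT-PCR.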

Read-out in experiment [9]: Forkhead box O3 (FOXO3), FOXO3 (gene 2309)
Kind of experiment: LTEA_HepaRG_FOXO3: Life Technologies and Expression Analysis (LTEA) Assay for Forkhead box O3 (FOXO3) using HepaRG (AID 2283459). The method, boiled down:
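Differentiated human HepaRG cells, 48 h post-plating, exposed in duplicate for 48 h in serum-free induction medium; 8-point half-log series from 100 uM in 0.5% DMSO. FOXO3 mRNA by TaqMan qRT-PCR, normalized to ACTB/GAPDH/POLR2A; bidirectional fit versus DMSO.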

Read-out in experiment [10]: ABC Transporter (ABCB1), ABCB1 (gene 5243)
Kind of experiment: LTEA_HepaRG_ABCB1: Life Technologies and Expression Analysis (LTEA) Assay for ABC Transporter (ABCB1) using HepaRG (AID 2283460). Put shortly:
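HepaRG cells exposed in duplicate for 48 h in serum-free induction medium to eight half-log concentrations up to 100 uM in 0.5% DMSO. ABCB1 mRNA quantified by qRT-PCR, normalised to ACTB, GAPDH and POLR2A; fitted bidirectionally versus DMSO.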

Read-out in experiment [11]: growth arrest and DNA damage 45 (GADD45B), GADD45B (gene 4616)
In words: LTEA_HepaRG_GADD45B: Life Technologies and Expression Analysis (LTEA) Assay for growth arrest and DNA damage 45 (GADD45B) using HepaRG (AID 2283461). The method, boiled down: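 Human HepaRG monolayers receive chemicals for 48 h at eight half-log concentrations, highest 100 uM, in 0.5% DMSO. Expression is measured by TaqMan qRT-PCR and normalized to ACTB, GAPDH and POLR2A.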

Read-out in experiment [12]: ABC Transporter (ABCC3), ABCC3 (gene 8714)
In words: LTEA_HepaRG_ABCC3: Life Technologies and Expression Analysis (LTEA) Assay for ABC Transporter (ABCC3) using HepaRG (AID 2283462). The method, boiled down:
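Transcriptional change of ABCC3 in HepaRG after 48 h treatment, determined by qRT-PCR normalized to endogenous controls. Concentrations spanned eight half-log steps to 100 uM in 0.5% DMSO.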

Read-out in experiment [13]: ABC Transporter (ABCB11), ABCB11 (gene 8647)
Kind of experiment: LTEA_HepaRG_ABCB11: Life Technologies and Expression Analysis (LTEA) Assay for ABC Transporter (ABCB11) using HepaRG (AID 2283463). Put shortly: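 Differentiated human HepaRG cells in serum-free induction medium, dosed in duplicate for 48 h. Eight-point half-log series from 100 uM in 0.5% DMSO; ABCB11 mRNA by qRT-PCR, normalized to ACTB, GAPDH, POLR2A, fitted bidirectionally versus DMSO.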

Read-out in experiment [14]: ABC Transporter (ABCC2), ABCC2 (gene 1244)
Kind of experiment: LTEA_HepaRG_ABCC2: Life Technologies and Expression Analysis (LTEA) Assay for ABC Transporter (ABCC2) using HepaRG (AID 2283464). Put shortly: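 After plating and 48 h culture, HepaRG medium is replaced with serum-free induction medium and chemicals are added (8 concentrations, max 100 uM, 0.5% DMSO) for 48 h. Total RNA then undergoes qRT-PCR for ABCC2 with housekeeping normalization.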

Read-out in experiment [15]: Broad substrate specificity ATP-binding cassette transporter ABCG2 (Homo sapiens) (UniProt Q9UNQ0)
In words: LTEA_HepaRG_ABCG2: Life Technologies and Expression Analysis (LTEA) Assay for ABC Transporter (ABCG2) using HepaRG (AID 2283465). The method, boiled down: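 Differentiated HepaRG cells were exposed for 48 h in serum-free induction medium to 8 half-log concentrations, top 100 uM, in 0.5% DMSO. ABCG2 mRNA was measured by qRT-PCR, normalized to ACTB, GAPDH and POLR2A, with bidirectional fitting versus DMSO.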

Read-out in experiment [16]: Peroxisomal acyl-coenzyme A oxidase 1 (ACOX1) gene, ACOX1 (gene 51)
Kind of experiment: LTEA_HepaRG_ACOX1: Life Technologies and Expression Analysis (LTEA) Assay for Peroxisomal acyl-coenzyme A oxidase 1 (ACOX1) gene using HepaRG (AID 2283467). The method, boiled down:
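HepaRG cells, plated 48 h then switched to serum-free induction medium, were exposed in duplicate for 48 h to 8-point half-log concentrations up to 100 uM in 0.5% DMSO. ACOX1 mRNA was measured by qRT-PCR, normalized to ACTB/GAPDH/POLR2A, and fitted bidirectionally versus DMSO.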

Read-out in experiment [17]: Alkaline Phosphatase, Placental (ALPP) gene, ALPP (gene 250)
Kind of experiment: LTEA_HepaRG_ALPP: Life Technologies and Expression Analysis (LTEA) Assay for Alkaline Phosphatase, Placental (ALPP) gene using HepaRG (AID 2283468). Put shortly: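 Using human liver HepaRG cells, chemicals are tested in duplicate over 48 h at half-log concentrations topping at 100 uM; phenobarbital 1 mM serves as induction control. ALPP mRNA change by qRT-PCR, bidirectional fit against vehicle.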

Read-out in experiment [18]: Cyclin D2 (CCND2), CCND2 (gene 894)
Kind of experiment: LTEA_HepaRG_CCND2: Life Technologies and Expression Analysis (LTEA) Assay for Cyclin D2 (CCND2) using HepaRG (AID 2283449).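 Note: CCND2 transcript measured by TaqMan qRT-PCR and normalised to three housekeeping genes.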 The method, boiled down:
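Chemicals in 0.5% DMSO, eight half-log concentrations from 100 uM top, were applied in duplicate for 48 h to human HepaRG cells in serum-free induction medium. CCND2 mRNA by TaqMan qRT-PCR, normalised to ACTB/GAPDH/POLR2A; bidirectional fit versus DMSO.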

Read-out in experiment [19]: ATP-citrate lyase (ACLY), ACLY (gene 47)
In words: LTEA_HepaRG_ACLY: Life Technologies and Expression Analysis (LTEA) Assay for ATP-citrate lyase (ACLY) using HepaRG (AID 2283466). Put shortly:
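Differentiated HepaRG cells exposed 48 h in serum-free induction medium to eight half-log concentrations up to 100 uM in 0.5% DMSO, duplicates. Transcript measured by Fluidigm TaqMan qRT-PCR, normalized to ACTB, GAPDH, POLR2A; bidirectional fit versus DMSO.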

Chain of Broad substrate specificity ATP-binding cassette transporter ABCG2 (Homo sapiens) (Q9UNQ0 whole entry, looked up): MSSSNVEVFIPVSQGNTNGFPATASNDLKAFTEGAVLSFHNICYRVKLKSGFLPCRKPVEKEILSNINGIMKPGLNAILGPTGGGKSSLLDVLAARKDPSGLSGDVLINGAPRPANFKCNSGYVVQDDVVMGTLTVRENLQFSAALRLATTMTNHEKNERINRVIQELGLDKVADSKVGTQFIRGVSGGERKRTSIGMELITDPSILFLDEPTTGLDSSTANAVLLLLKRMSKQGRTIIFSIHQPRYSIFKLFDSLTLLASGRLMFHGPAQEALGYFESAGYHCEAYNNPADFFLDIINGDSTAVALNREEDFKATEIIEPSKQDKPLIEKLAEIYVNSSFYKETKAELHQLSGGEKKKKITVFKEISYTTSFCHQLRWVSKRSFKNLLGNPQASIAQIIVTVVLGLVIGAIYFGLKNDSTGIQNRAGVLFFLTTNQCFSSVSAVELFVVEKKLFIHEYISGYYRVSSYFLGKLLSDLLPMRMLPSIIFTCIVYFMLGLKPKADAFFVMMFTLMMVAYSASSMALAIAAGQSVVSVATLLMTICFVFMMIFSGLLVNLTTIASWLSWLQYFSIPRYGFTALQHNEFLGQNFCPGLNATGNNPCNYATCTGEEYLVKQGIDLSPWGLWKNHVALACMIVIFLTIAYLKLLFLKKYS

For `Cc1cc(CCN2CCN(c3nsc4ccccc34)CC2)cc2c1NC(=O)CC2(C)C`, the AC50 was 76.7 µM (active) in [1]; 73.4 µM (active) in experiment [3]; 77.8 µM (active) in experiment [4]; 7.65 µM (active) in [5]; 79.8 µM (active) in [10]; 74.7 µM (active) in [13]. For the same molecule, the AC50 in experiment [14] is 85.1 µM (active); in [15] it was 32 µM (active); in [16], 75.2 µM (active); in experiment [17] it was 50 µM (active). Further, the result in experiment [2], in experiment [6], in experiment [7], in [8], in experiment [9] and in [11] was inactive. The call in experiment [12] was inactive.
In the case of `c1ccc2cc3c(ccc4ccccc43)cc2c1`, the molecule was called inactive in experiment [18], in experiment [1], in [8], in experiment [14], in experiment [15] and in experiment [19]. Moreover, the result in experiment [17] was inactive. For the same molecule, the concentration at half-maximal activity (AC50) in experiment [3] is 15.4 µM (active); in experiment [4] it was 13.6 µM (active); in experiment [5], 1.66 µM (active); in experiment [6], 10.5 µM (active); in experiment [7], 17.8 µM (active); in experiment [9], 6.54 µM (active). Besides, the AC50 in [10] was 13.2 µM (active); in experiment [11] it was 20.1 µM (active); in experiment [13], 14.6 µM (active); in experiment [16] it was 18.8 µM (active).
As for `CC(C)(C)c1ccc(O)c(C(C)(C)C)c1`, the AC50 in experiment [18] is 0.00316 µM (active). Also, the molecule was called inactive in experiment [1], in [3], in [4], in [5], in [6] and in experiment [7]. Moreover, the molecule was called inactive in experiment [8], in experiment [9], in experiment [10], in [11], in experiment [13] and in experiment [14]. The result in experiment [15], in [16] and in experiment [17] was inactive.

Broadly, the AC50 is the midpoint of the concentration-response curve, whichever way the signal moves.
